Compounds with a hit are over-represented: about 19% of the library has one in this group of screens.
HT1080NT lethal: kills 2HG-producing HT-1080-NT fibrosarcoma cells; HT-1080-NT fibrosarcoma viability, CellTiter-Glo ATP luminescence, 48 h; Potency, µM (top dose mostly 46.1 µM), inactives show top-dose activity, negative = less viability, actives largely listed as cytotoxic; 360,000 tested, 1.6% active;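 note: NT is the 2HG producing partner of a matched IDH1 knockdown line; potency is the fitted concentration of half-maximal effect; 0% = DMSO-treated cells and -100% = media-only wells without cells; nearly all actives have a fitted effect of over 55% in size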
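Viability by CellTiter-Glo luminescence after 48 h compound exposure at 37C of HT-1080-NT cells (750/well, RPMI, 5% FBS). % activity scaled between DMSO wells and medium-only wells, then curve-fitted and categorized by curve class.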
IL1B secr inh: blocks inflammasome-driven IL-1 beta release; THP-1 LPS/ATP IL-1B secretion, AlphaLISA, 16 h; active compounds read low; 360,000 tested, 4.7% active; activity change, % at 57.5 µM; in the data active = activity change below about -50%; inconclusive = mostly about -30% to -49%
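THP-1 cells pretreated 1 hr with compounds (up to 57.5 uM final), then stimulated with LPS (250 ng/mL final) plus ATP (1.25 mM final); secreted IL-1B measured by AlphaLISA after 16 hr, decreased signal indicating inhibition.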
TDP1 cell CPT: growth inhibition of DT40 Tdp1-/-;hTDP1 cells with camptothecin (screen for TDP1 inhibitors); Potency, µM (doses to about 46.2 µM), for inactives: at the top dose activity change, negative = growth inhibition, usual class: inhibitors; chicken DT40 Tdp1-/-;hTDP1 cells + 20 nM CPT, ATP luminescence, 48 h; 420,000 tested, 12% active; AID 686979; note: potency is the fitted concentration of half-maximal effect; nearly all actives have a fitted effect of over 55% in size
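Chicken DT40 Tdp1-/- cells stably complemented with human TDP1 were seeded at 400 cells/well in medium containing 20 nM camptothecin, exposed to pin-transferred compounds, and grown at 37 °C for at least 48 hr. Viability was read as ATP luminescence.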
TDP1 cell noCPT: qHTS for Inhibitors of human tyrosyl-DNA phosphodiesterase 1 (TDP1): qHTS in cells in absence of CPT; DT40 Tdp1-/- hTDP1 cells, no CPT, ATP luminescence, 48 h; Potency, µM (highest dose often 46.2 µM), for inactives: at the top dose activity change, negative = growth inhibition, actives largely listed as inhibitors; 420,000 tested, 15% active; AID 686978, 2013; note: potency is the fitted concentration of half-maximal effect; nearly all actives have a fitted effect of over 55% in size
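Chicken DT40 Tdp1-/- cells complemented with human TDP1, screened without camptothecin (DMSO vehicle only), 400 cells/well. Compounds pin-transferred, cells incubated at 37 °C for at least 48 hr. Growth read as ATP-dependent luminescence (CellTiter-Glo, 30 min at RT).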
HT1080 IDH1KD tx: kills HT-1080 cells with IDH1 knockdown; HT-1080 IDH1 knockdown viability, ATP luminescence, 48 h; Potency, µM (titrated, usually from 46.1 µM), without a hit: at the top dose activity, negative = toxicity, hits mostly cytotoxic; 360,000 tested, 2% active; AID 686971;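 note: potency is the fitted concentration of half-maximal effect; 0% = DMSO wells and -100% = cell-free medium wells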
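Using the IDH1-knockdown HT-1080 line run in the same batch and compound series as the NT line, viability after 48 h at 37 °C was determined by CellTiter-Glo luminescence and expressed as % activity.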
Starred values were filed as active, the others as inactive; u = inconclusive; x = no result shown; [ ] = dose if it differs, or a comment. Unless noted, calls come from the whole dose curve; as a rule, active = well fitted curve in the direction sought with a large enough effect; inconclusive = small, poorly fitted or top-dose-only effect, or another doubt; inactive = no such curve, though single readings can be large; an effect the other way counts as inactive or inconclusive. Unless noted, % is set by controls: 0 for no effect and ±100 for the full control effect.

SMILES	HT1080NT lethal	IL1B secr inh	TDP1 cell CPT	TDP1 cell noCPT	HT1080 IDH1KD tx
Cc1cc(=O)oc2cc(OC(C)C(=O)NCc3ccccn3)ccc12 (centres undefined)	7%	55	-13%	8%	0%
O=C(NCc1ccccc1)C1CCN(C(=O)c2cnn(-c3ccccc3)c2-n2cccc2)CC1	x	x	-30%	-19%	x
Cc1ccc(-n2[nH]c(C)c(C=Nc3ccc(S(=O)(=O)Nc4nccs4)cc3)c2=O)cc1C	u	23	8.2µM*	18µM*	u
CN(C)c1ccc(C2C3CCCc4ccccc4C3=NN2C)cc1 (centres undefined)	11%	26	u	u	13%
COc1ccc(C2=CC(=O)N(Nc3ccccc3)C2=O)cc1	u	-55*	18µM*	21µM*	16µM*
O=[N+]([O-])c1ncn(Cc2ccccc2Cl)n1	8%	31	1%	2%	13%
Cc1ccc2c(Cl)c(Cc3ccccc3)c(=S)[nH]c2n1	0%	-6	u	u	-18%
CCOC(=O)c1c(-c2ccc(OC)cc2)csc1NC(=O)COc1ccc2c(C)cc(=O)oc2c1	9%	6	23µM*	16µM*	16%
O=C(Nc1ccccc1)N1CCN(c2cccc(C(F)(F)F)c2)CC1	-2%	-50*	21µM*	12µM*	0%
CC(=O)OCCCNc1cc(SCc2ccco2)c2nonc2c1[N+](=O)[O-]	-3%	-103*	21µM*	u	-20%
COc1ccc(N2CCN(C(=O)Cn3cnc4nc5c(cc4c3=O)CCCC5)CC2)cc1	x	x	-5%	-25%	x
Cc1ccc(NC(=O)c2cc(N3CCOCC3)nc3ccccc23)cc1	10µM*	-5	23µM*	u	u
CCc1ccccc1NC(=O)CSC1=C(C#N)C(c2ccc(O)c(OC)c2)C2=C(CCCC2=O)N1 (centres undefined)	7%	-19	21µM*	23µM*	5%
CC1CN(C(=O)c2ccc(-c3cccc(C(F)(F)F)c3)o2)CC(C)O1 (centres undefined)	9%	-56*	u	13µM*	-10%
CC(=O)c1nn(-c2cccc(Br)c2)cc1C(=O)c1ccc(Br)cc1	-1%	3	13µM*	12µM*	10%
COc1cc2c(cc1OC)CN(C(=O)c1cccc([N+](=O)[O-])c1)CC2	6%	-8	26µM*	u	7%
OC(CN1CCCC1)Cn1ccc2ccccc21 (centres undefined)	0%	-8	-3%	-16%	2%
CC(C)c1nc(SCc2c(F)cccc2Cl)c2c(=O)n(C)c(=O)n(C)c2n1	15%	0	u	u	3%
Cc1ccc(S(=O)(=O)CC(=O)c2cc(C)c(O)c(C)c2)cc1	4%	48	-4%	-6%	9%
CC(NC(=O)c1ccc2c(c1)N(Cc1ccc(Cl)cc1)C(=O)CS2)c1ccccc1 (centres undefined)	x	x	-22%	-23%	x
COc1ccc(C(=O)/C=C/c2ccccc2)c(OC)c1	-25%	-111*	-104%	12µM*	u
Cc1cccc(C)c1NC(=S)N1CCCN(Cc2ccc(F)cc2)C1	-27%	-51*	0%	u	-14%
CCCN1CCN(CC(=O)Nc2nncs2)CC1	-8%	-5	13%	15%	-4%
COc1ccc2c(CNC3CCC(C)CC3)c(C(=O)O)n(Cc3ccc(F)cc3)c2c1 (centres undefined)	x	x	u	16µM*	x
COc1ccccc1NC(=O)Cn1c(=O)n(CCc2ccccc2)c(=O)c2c3c(sc21)CN(C(C)=O)CC3	x	x	16µM*	16µM*	x
SMILES	HT1080NT lethal	IL1B secr inh	TDP1 cell CPT	TDP1 cell noCPT	HT1080 IDH1KD tx
C/C(=N\N(c1ccccc1)c1ccccc1)c1ccco1	7%	-13	-12%	-6%	-14%
Cc1ccccc1NC(=O)C1CC(=O)N(c2ccc3c4c(cccc24)CC3)C1 (centres undefined)	7%	-30	u	-23%	0%
COc1ccc(C(=O)NCC(c2cccnc2)N2CCc3ccccc3C2)cc1 (centres undefined)	x	x	12µM*	21µM*	x
c1ccc2sc(Nc3nc4cc5c(cc4s3)OCO5)nc2c1	-15%	19	23µM*	u	-11%
COc1cc(C2C3=C(COC3=O)Oc3cc4c(cc32)OCO4)ccc1O (centres undefined)	u	28	0.82µM*	0.58µM*	u
COc1ccc(C)cc1NC(=O)c1c2c(nc3ccccc13)C(=O)N(C1CCCCC1)C2	x	x	16µM*	3.7µM*	x
CN(C)C(=O)c1sccc1Oc1ccc(F)cc1[N+](=O)[O-]	8%	-4	6%	0%	1%
O=C(NCCn1cc(SCc2ccc(F)cc2)c2ccccc21)c1c(F)cccc1F	u	-61*	u	u	-13%
COc1ccc(Nc2cc(C)c3cc(NC(=O)c4cc(OC)cc(OC)c4)ccc3n2)cc1	x	x	9.2µM*	7.3µM*	x
O=C(Nc1ccc(OCC(=O)N2CCC(Cc3ccccc3)CC2)cc1)c1ccco1	2%	u	21µM*	29µM*	10%
COc1ccc(NC(=O)C(C)N=C2NS(=O)(=O)c3ccccc32)cc1S(N)(=O)=O (centres undefined)	9%[9.24 µM]	-8	5%	12%	8%
N#CCc1nc2ccccc2c(=O)[nH]1	-3%	-7	0%	u	-2%
COC(=O)CCCCCN1C(=O)NC(C2CC2)C(C(=O)OCc2ccccc2)=C1C (centres undefined)	0%	19	16µM*	13µM*	-3%
COc1cc(C(=O)NNC(=O)c2ccccc2Br)ccc1OCC(=O)N1CCOCC1	4%	4	10%	-3%	14%
Cc1ccc(Nc2nc(C)cc(C)c2C(N)=O)c(C)c1	-1%	13	u	6.5µM*	-2%
CCOc1ccc(Nc2ncnc3c2nc2n3CCCCC2)cc1	x	x	u	21µM*	x
